The results in this text go back to PubChem BioAssay AID504725 (Broad Institute, 2011).

This experiment concerns the target KSHV LANA C-terminal domain (residues 932-1162) binding to LBS DNA (UniProt O40947). The experiment is described as follows: inhibitors of C-LANA binding to LBS DNA, dose response, biochemical, fluorescence polarization, cherry-picked samples (AID 504725). On the technique in general: Fluorescence polarisation rises when a labelled molecule tumbles more slowly, as on binding a larger partner.

Results with a measured potency or affinity are listed apart. The source made the active and inactive calls. How the calls were made is not given here.

On to `N#C/C(=C\c1ccc(-c2ccccc2[N+](=O)[O-])o1)C(N)=O`, for which the outcome was inactive.
Consider `COc1[nH]c(/N=C/c2ccccc2)c(C#N)c1C#N`, for which the compound was called inactive.
With `NNC(=O)C1C(O)CCC2CN3CCc4c([nH]c5ccccc45)C3CC21` (stereo unspecified) the entry was “inactive”; with `Nc1ccc(C(=O)Nc2ccc3c(O)cc(S(=O)(=O)O)cc3c2)cc1`, “inactive”; with `O=C(CSc1nc2ccccc2[nH]1)Nc1cccc(S(=O)(=O)N2CCOCC2)c1`, “inactive”.
For `Oc1[nH]c2ccccc2c1N=Nc1ccccc1F`, the result was inactive.
For the compound `O=C(O)CC1(CC(=O)NCc2ccncc2)CCCCC1`, the compound was classed as inactive.
Turning to `CN(c1ccc(OCC(=O)OCC(=O)c2c(N)n(C)c(=O)n(C)c2=O)cc1)S(=O)(=O)c1ccc2ccccc2c1`, the outcome was inactive.
On to `CN(CC(=O)Nc1ccc(N2CCOCC2)cc1)C(=O)CSc1ccc(Br)cc1`, for which the result was inactive.
In the case of `COc1ccc(CNC(=O)C2CCC(CNC(=O)[C@@H]3Cc4ccccc4CN3)CC2)cc1` (stereo partly specified), the result was inactive.
With `CSc1nc(SC(C)C(=O)O)c2c3c(sc2n1)COC(C)(C)C3` (stereo unspecified) the entry was “inactive”.
For the compound `CCN(CC(=O)NCc1cccs1)C(=O)c1ccc(S(=O)(=O)Nc2ccccc2C)cc1`, the result was inactive.
As for `Cc1ccccc1NC(=S)NC(C)CCc1ccccc1` (stereo unspecified), the outcome was inactive.
On to `O=c1nc(N2CCOCC2)ccn1-c1nc(-c2ccccc2)sc1-c1ccccc1`, for which the outcome was inactive.
With `O=C1c2ccccc2C(=O)C1c1ccccn1`, the compound was called inactive.
On to `O=C1C=C(c2ccoc2)N2CCC[C@H]2C1`, for which the compound was called inactive.
For the compound `Cc1ccc(S(=O)(=O)/N=C2/C=C(Sc3ncn[nH]3)C(=O)c3ccccc32)cc1`, the call was inactive.
Turning to `COc1ccc(Br)cc1CNC(=O)CCCc1cn(C)c2ccccc12`, the compound was called inactive.
Then `C=CCn1c(C)cc(-c2csc(NC(=O)CCc3nc4ccccc4c(=O)[nH]3)n2)c1C`, with “inactive”.
Then `Cc1nn(CC(=O)c2ccc(Br)s2)c(C)c1[N+](=O)[O-]`, with “inactive”; and `Cc1cc(C)n(CCC(=O)N/N=C/c2ccc(O)cc2O)n1`, with “inactive”; and `CSC(=NS(=O)(=O)c1ccc(N)cc1)NS(=O)(=O)c1cccs1`, with “inactive”.
For the compound `CC(C)=C[C@@H]1C[C@H](C)[C@H]2CC[C@H](C)c3c(O[C@@H]4O[C@@H](C)[C@@H](O)[C@@H](O)[C@@H]4O)c(O)c(C)c1c32`, the compound was classed as inactive.
Turning to `COc1ccc(CC(=O)O/N=C(\N)c2ccc(OC)cc2)cc1`, the outcome was inactive.
With `CC(=O)N(C(C)=O)N1C(=O)c2cccc3c(N4CCOCC4)ccc(c23)C1=O` the entry was “inactive”; with `CCCc1cc(=O)oc2cc(C)cc(OCC(=O)O)c12`, “inactive”; with `Oc1ccc(-c2nc3ccccn3c2NCc2ccco2)cc1`, “inactive”.
For the compound `Cc1cc(C)n(CC(=O)NNC(=O)CC(C)c2ccccc2)n1` (stereo unspecified), the compound was called inactive.
With `O=C(/C=C/c1ccco1)Nc1ccccc1C(=O)Nc1cccc(C(=O)O)c1`, the result was inactive.
Regarding `NC(=S)COc1ccccc1`, the outcome was inactive.
With `CCOc1ccc(C(C)NC(=O)c2ccccc2OCc2c(C)noc2C)cc1OCC` (stereo unspecified) the entry was “inactive”; with `COc1ccc(N=C2SC(CC(=O)Nc3ccccc3)C(=O)N2Cc2ccco2)cc1` (stereo unspecified), “inactive”; with `CCN1/C(=C2/SC(=S)N(NC(C)=O)C2=O)Sc2ccc(OC)cc21`, “inactive”.
Then `CC(C)N(Cc1ccccc1)C(=O)Cn1c(=O)cnc2ccccc21`, with “inactive”; and `O=S(=O)(O)c1cc(O)c2cc(Nc3ccccc3)ccc2c1`, with “inactive”; and `CCc1ccc(N2CC(C(=O)OCC(=O)N(CC)c3c(N)n(Cc4ccccc4)c(=O)[nH]c3=O)CC2=O)cc1` (stereo unspecified), with “inactive”.
With `COc1ccc(NC(=O)CN(C)CC(=O)Nc2ccc(N3CCOCC3)cc2)c([N+](=O)[O-])c1` the entry was “inactive”; with `CCn1c(=O)c(C(=O)NCCN2CCCCC2)c(O)c2ccccc21`, “inactive”.
For `Cc1ccc2c(c1)nnn2C1CCN(C(=O)c2cccs2)CC1`, the compound was classed as inactive.
With `CCN(C(=O)COC(=O)c1nc2nc(C)cc(C)n2n1)C1CCCCC1` the entry was “inactive”; with `COc1cc2c(cc1OC)CN(C(=O)c1ccc(S(=O)(=O)N3CCCC3)cc1)CC2`, “inactive”.
On to `N=C1/C(=C\c2ccc(Br)o2)C(=O)N=C2SC(CC(=O)N3CCOCC3)=NN12`, for which the result was inactive.
Take `O=C(Nc1cc(Cl)ccc1-n1cncn1)c1cccs1`: the call was inactive.
With `NNc1nc2sc3c(c2c(=O)n1C1CCCCC1)CCN(Cc1ccccc1)C3` the entry was “inactive”.
For `C=C1c2cccc(O)c2C(O)=C2C(=O)[C@]3(O)C(O)=C(C(N)=O)C(=O)[C@@H](N(C)C)[C@@H]3[C@@H](O)[C@H]12`, the compound was classed as inactive.
With `Cc1cccc(NC(=O)CN2C(=O)NC(C)(c3ccc4ccccc4c3)C2=O)n1` (stereo unspecified), the outcome was inactive.
